For 27 molecules, outcome and AC50 results are on record in PubChem BioAssay (EPA / NIEHS).

Structures are written as SMILES. Active and inactive are the calls of the source. The calls were made as follows: active = hit-call score of the fitted dose curve at least 0.9, where 1 is the maximum; inactive = score below 0.9.

As a reminder, the AC50 is the concentration giving half of the maximal activity seen.

This assay in a line: CCTE_Shafer_MEA_acute_burst_duration_mean: CCTE's Neural Acute Assay for Mean Burst Duration, Shafer Lab (AID 2284014). The protocol:
CCTE_Shafer_MEA_acute assay is conducted using Axion Biosystems 48 well microelectrode array (MEA) plates and Maestro recording system. Each well of the MEA plate contains a grid of 16 microelectrodes embedded in the culture surface. Electrically active cells, such as neurons, can be cultured over the electrodes, and electrical activity in these cells can be recorded extracellularly. The spontaneous firing of neurons is captured from each electrode on a microsecond timescale providing both temporally and spatially precise data. […] The CCTE_Shafer_MEA_acute assay uses primary cultures of rat cortical neurons. As these cultures mature over time, neural networks develop functional activity and form cohesive networks in which electrical activity can be highly coordinated. Baseline 40-minute recordings are made on days post-plating 13 or 15, followed by a secondary 40-minute recording after chemical exposure.CCTE_Shafer_MEA_acute_burst_duration_mean is a component of the CCTE_Shafer_MEA_acute assay. It measures the average time from the first spike (action potential firing) to the last spike in a single-electrode burst (temporally-clustered group of spikes) during a recording in a microelectrode array (MEA) using Axion Biosystems Maestro 768 channel amplifier with the AxIS adaptive spike detector. The recordings before and after chemical treatment are used to calculate a percent change in the mean burst duration in each well.Data from the assay component CCTE_Shafer_MEA_acute_burst_duration_mean was analyzed into 1 assay endpoint. This assay endpoint, CCTE_Shafer_MEA_acute_burst_duration_mean, was analyzed in the negative analysis fitting direction relative to DMSO as the negative control and baseline of activity. Using a type of functional reporter, gain or loss-of-signal activity can be used to understand electrical activity.
Spontaneous activity in the cortical cultures was recorded using an Axion Biosystems Maestro 768 channel amplifier and Axion Integrated Studios (AxIS) v1.8 (or later) software. The amplifier recorded from all channels simultaneously (gain = 1200 x; sampling rate = 12.5 kHz/channel): raw signals were filtered with a Butterworth band-pass filter (300-5000 Hz), which filters out slower local field potentials leaving only fast potentials, i.e., "spikes", arising from extracellular currents associated with action potentials (Pine 2006; Wheeler and Nam 2011). On-line spike detection of filtered signals was conducted with the AxIS adaptive spike detector, using a threshold of 8x the root mean squared (rms) noise on each channel. Any electrodes with rms noise levels greater than 5 uV were grounded (e.g., no data were recorded). Once grounded, an electrode was grounded for the duration of the experiment. All recordings were conducted at 37 C. Wells were deemed usable if on the day of the exposure >/= 10 electrodes were active (defined as >/= 5 spikes/min). On DIV 13 or 15, a minimum of three wells from one cortical culture preparation were treated with each compound (0.03-40 uM). Prior to recording baseline activity, each mwMEA plate was placed in the Maestro at 37 C and allowed to sit for 20 min while firing rates stabilized. Baseline activity (40 min) was recorded before the addition of each compound. An additional 40 min of spontaneous activity was recorded in the presence of each compound. Changes in network parameters relative to baseline were assessed following compound treatment.
Regarding `C[Si]1(C)O[Si](C)(C)O[Si](C)(C)O[Si](C)(C)O1`, the call was inactive. Regarding `CNCc1cc(F)ccc1Oc1ccc(Cl)c(Cl)c1`, the AC50 is 33.5 µM (active). With `CCCCCCCCCCO`, the molecule was called inactive. On to `Nc1ccccc1N`, for which the result was inactive. As to `C=CCOC(=O)c1ccccc1C(=O)OCC=C`, the molecule was called inactive. The same measure, in the same setting: for `NS(=O)(=O)c1cc2c(cc1Cl)NCNS2(=O)=O` the value was “inactive”. Still for that read-out and setting: for `CN1CCCC1=O` the value was “inactive”; for `c1cc(-c2ccncc2)ccn1`, “inactive”. On the same count and under the same terms, for `COc1ccc2c(c1)c(CC(=O)O)c(C)n2C(=O)c1ccc(Cl)cc1` the value was “inactive”; for `CN[C@H]1CC[C@@H](c2ccc(Cl)c(Cl)c2)c2ccc(S(N)(=O)=O)cc21`, “inactive”.

In the case of `COc1ccc(S(=O)(=O)N2C(=O)[C@@](c3ccccc3OC)(N3C[C@H](O)C[C@H]3C(=O)N(C)C)c3cc(Cl)ccc32)c(OC)c1`, the molecule was called inactive. Still for that read-out and setting: for `CCCCCCCCCCCCCCCCCC(=O)O` the value was “inactive”.

Consider `CC(C)(C)c1cc(O)c(C(C)(C)C)cc1O`, for which the AC50 was 29.4 µM (active). As for `Cc1ccc(C(C)C)c(O)c1`, the result was inactive. Still for that read-out and setting: for `NCC1(Cc2noc(=O)[nH]2)CCCCC1` the value was “inactive”.

For the molecule `Clc1cc(Cl)c(Cl)cc1Cl`, the result was inactive. Still for that read-out and setting: for `O=C(O)CCCCC(=O)O` the value was “inactive”; for `FC(F)(F)C(F)(F)C(F)(F)C(F)(F)C(F)(F)C(F)(F)CCI`, “inactive”; for `CC(=O)Oc1ccccc1C(=O)O`, “inactive”.

In the case of `Nc1ccc2c(c1)C(=O)c1ccccc1C2=O`, the molecule was classed as inactive.

As for `CCCc1cc(=O)[nH]c(=S)[nH]1`, the outcome was inactive. Still for that read-out and setting: in the case of `CCOC(=O)C(C)(C)Oc1ccc(Cl)cc1` it was “inactive”; in that of `Cc1ccc2ncccc2c1`, “inactive”; in that of `CC(=O)C(C)=CC1C(C)=CCCC1(C)C` (configuration not stated), “inactive”. The same measure, in the same setting: in the case of `Cc1ccc(C)c(O)c1C` it was “inactive”. On the same count and under the same terms, for `C=CCc1ccc(O)c(OC)c1` the value was “inactive”; for `Nc1nc(N)c2nc(CNc3ccc(C(=O)N[C@@H](CCC(=O)O)C(=O)O)cc3)cnc2n1`, “inactive”.
